A number with no mark means an inactive call. Results filed as inconclusive are left out. Calls of active or inactive are those of the source. Unless noted, the call rests on the fitted dose curve; in most records, active means well fitted curve in the direction sought with a large enough effect; inconclusive means small, poorly fitted or top-dose-only effect, or another doubt; inactive means no such curve, though single readings can be large; an effect the other way counts as inactive or inconclusive.

These results are taken from PubChem BioAssay (NCATS).

The target of assay [1] is Lysosomal acid glucosylceramidase (Homo sapiens) (UniProt P04062). Briefly: Glucocerebrosidase-p2 (AID 348; in the data active means potency below about 10 µM; further: potency means the concentration at half of the fitted maximal effect). Conditions: purified GBA, blue fluorogenic substrate, 40 min. The method in brief:
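Normal human glucocerebrosidase (0.2 nM) with blue fluorogenic substrate (80 uM final) in citrate/phosphate pH 5.9 with 10mM sodium taurocholate, 0.01% tween-20; 40 min RT, NaOH/glycine stop; fluorescence Ex 365/Em 440; AC50 from a titration from 0.6 nM upwards.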

A short description of assay [2]: AP1 Signaling Pathway (AID 357; active means well fitted curve in either direction with a large enough effect, not every such curve was filed as active;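 further: ME-180 reporter cells stimulated with EGF at its EC50 level; on the % scale 0 is the no-effect control and ±100 the full control effect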). To be noted: ME-180 AP-1-bla reporter, EGF-induced, beta-lactamase ratio, 5 h; at 7.69 µM (top of the series) unless noted. Put shortly: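 Beta-lactamase reporter under AP-1 response element, ME-180 background. Stimulus: EC50 EGF. Compound exposure 5 h, 37 °C. Detection: CCF4, 2.5 h RT, 460/530 nm. Values: AC50 from titration.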
Assay [3] has as its target Cytochrome P450 1A2 (Homo sapiens) (UniProt P05177). Briefly: p450-cyp1a2 (AID 410; calls by dose curve; further: potency means the concentration at half of the fitted maximal effect). Conditions: recombinant CYP1A2, luciferin-ME demethylation, luminescence; series mostly up to 57 µM. Put shortly: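 Read-out is luminescence from luciferin produced by CYP1A2 demethylation of Luciferin-ME (100uM, at Km). Detection reagent stopped the 60 min NADPH-dependent reaction; signals were normalized to 57 uM furafylline.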

The nature of assay [4]: NFAT Signaling Pathway (AID 444; active means well fitted curve in either direction with a large enough effect, not every such curve was filed as active;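 further: carbachol stimulus at about its EC50 of 1 µM final; on the % scale 0 is the no-effect control and ±100 the full control effect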). To be noted: Jurkat NFAT-bla M1, carbachol, beta-lactamase ratio, 5 h; at 7.69 µM (top of the series) unless noted. Put shortly: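 Read-out: CCF4 FRET ratio (460 nm/530 nm) after 1 h RT dye loading, used for %activity and AC50 from titration series. Cells: Jurkat NFAT-β-lactamase/M1 line, treated with compound plus 1 uM carbachol for 5 h, 37 °C.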

A short description of assay [5]: Stat Signaling Pathway (AID 446; active means well fitted curve in either direction with a large enough effect, not every such curve was filed as active;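 further: ME-180 cervical cancer cells given 40 pM IL-6 alongside compound; SIE-controlled beta-lactamase reporter measured as 460/530 nm FRET emission ratio; on the % scale 0 is the no-effect control and ±100 the full control effect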). Conditions: ME-180 (cervical carcinoma) SIE beta-lactamase reporter, IL-6 stimulated, 5 h; at 7.69 µM (top of the series) unless noted. The method in brief:
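FRET read-out (405 nm excitation, 460/530 nm emission) of a beta-lactamase reporter under a STAT-inducible element in ME-180 cervical carcinoma cells. Cells with compound receive 40 pM IL-6 for 5 h. Values are normalised to AC90 stimulation and AC90 JAK-inhibitor controls.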

For assay [6], the target named is Glucocorticoid receptor (Homo sapiens) (UniProt P04150). Briefly: GR-GFP Redistribution (AID 450;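 active means compounds whose dose series gives a full or clear partial fitted curve of increased nuclear translocation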; further: potency means the concentration at half of the fitted maximal effect). To be noted: U2OS GR-GFP nuclear translocation, laser cytometry, 2 h.
Glucocorticoid receptor (Homo sapiens), sequence (P04150 whole entry, looked up): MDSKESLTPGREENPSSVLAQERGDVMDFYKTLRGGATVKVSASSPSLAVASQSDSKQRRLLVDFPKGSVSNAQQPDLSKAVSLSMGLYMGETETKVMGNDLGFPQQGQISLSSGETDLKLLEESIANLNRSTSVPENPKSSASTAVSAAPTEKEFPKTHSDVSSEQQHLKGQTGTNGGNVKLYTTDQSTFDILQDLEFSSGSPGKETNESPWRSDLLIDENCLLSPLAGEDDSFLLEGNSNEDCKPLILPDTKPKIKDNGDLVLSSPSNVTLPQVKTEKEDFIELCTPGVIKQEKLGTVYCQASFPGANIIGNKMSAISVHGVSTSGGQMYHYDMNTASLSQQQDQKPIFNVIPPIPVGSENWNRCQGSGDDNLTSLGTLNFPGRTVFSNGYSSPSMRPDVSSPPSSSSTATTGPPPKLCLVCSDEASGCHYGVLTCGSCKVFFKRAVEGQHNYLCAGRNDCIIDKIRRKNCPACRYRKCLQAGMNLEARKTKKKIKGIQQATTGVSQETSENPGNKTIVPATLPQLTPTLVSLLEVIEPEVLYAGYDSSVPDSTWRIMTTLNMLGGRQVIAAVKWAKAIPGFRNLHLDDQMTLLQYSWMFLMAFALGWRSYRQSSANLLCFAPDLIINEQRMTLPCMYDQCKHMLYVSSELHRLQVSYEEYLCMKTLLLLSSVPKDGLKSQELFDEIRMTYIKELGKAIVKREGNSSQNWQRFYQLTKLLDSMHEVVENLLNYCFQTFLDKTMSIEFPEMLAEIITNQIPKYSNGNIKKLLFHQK
Assay [7] has the same target. Briefly: GR-EFC Redistribution (AID 451; calls by dose curve; further: potency means the concentration at half of the fitted maximal effect). Conditions: CHO-K1 GR-EFC translocation, beta-gal luminescence, 2 h. Put shortly:
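Translocation of GR-ED fusion to nuclear EA restores b-gal, read by luminescence after 1 h room-temperature detection. Engineered CHO-K1 biosensor cells, 1,000/well, exposed 2 h at 37 C to titrations up to 46 uM final.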

The target of assay [8] is Mitogen-activated protein kinase 10 (Mus musculus) (UniProt Q61831). Briefly: JNK3 AlphaScreen Assay (AID 530; active means well fitted curve in either direction with a large enough effect, not every such curve was filed as active;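 further: kinase came from lysate of stimulated human HepG2 cells; signal reports phosphorylation of biotinylated GST-cJun 1-79 at Ser73 with 10 µM ATP; on the % scale 0 is the no-effect control and ±100 the full control effect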). To be noted: JNK3 lysate, c-Jun phosphorylation; series mostly up to 57.1 µM. Put shortly:
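Kinase buffer: 20 mM Tris-HCl pH 7.6, 10 mM MgCl2, 1 mM DTT, 0.1 mM Na3VO4, 0.01% Tween-20; ATP 10 uM. Substrate biotin-GST-cJun(1-79), enzyme from activated HepG2 lysates. Detection by Ser73 phospho-antibody AlphaScreen.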
(In general: Alpha assays give light when donor and acceptor beads are brought close together.)

Assay [9] addresses Cytochrome P450 3A4 (Homo sapiens) (UniProt P08684). Briefly: qHTS Assay for Activators of Cytochrome P450 3A4 (AID 885). Further: nearly all actives have a fitted effect of over 65% in size. Conditions: recombinant CYP3A4, Luciferin-PPXE luminescence, 60 min; series mostly up to 57.1 µM. The method in brief:
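Luminescent readout of luciferin formed from 25 uM Luciferin-PPXE (KM level) by 20 nM CYP3A4 in 200 mM KPO4, with 60 min NADPH-driven reaction at room temperature after 10 min compound exposure. Ketoconazole (57 uM) defined 100% inhibition.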
For orientation: Quantitative high-throughput screening tests each substance at several concentrations.

Assay [10] has as its target Dual specificity protein kinase CLK4 (Homo sapiens) (UniProt Q9HAZ1). Briefly: qHTS Assay for Inhibitors of CDC-like Kinase 4 (Kinase-Glo Assay) (AID 1770). Further: nearly all actives have a fitted effect of over 65% in size. Further: potency means the concentration at half of the fitted maximal effect. Conditions: recombinant Clk4, Kinase-Glo ATP depletion luminescence; series mostly up to 66.7 µM. Put shortly:
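Recombinant human Clk4 (25 nM) phosphorylated RS repeat peptide (100 uM) with 1 uM ATP in Tris pH 7.5/MgCl2/EGTA/DTT/Triton buffer for 4.5 h at room temperature. Residual ATP was quantified by Kinase-Glo luciferase luminescence.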

Assay [11] shares this target. Briefly: qHTS Assay for Inhibitors of CDC-like Kinase 4 (ADP-FP Assay) (AID 1795). Further: nearly all actives have a fitted effect of over 60% in size. Further: potency means the concentration at half of the fitted maximal effect. To be noted: Transcreener ADP fluorescence polarization; series mostly up to 50 µM. The method in brief: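 Recombinant human Clk4 (6.25 nM) phosphorylated RS repeat peptide (100 uM) with 1 uM ATP in Tris pH 7.5/MgCl2/EGTA/DTT/Triton buffer for one hour. ADP was quantified by Transcreener competitive fluorescence polarization against an ADP calibration curve.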

Assay [12] has as its target Ubiquitin carboxyl-terminal hydrolase 1 (Homo sapiens) (UniProt O94782). Briefly: Inhibitors of USP1/UAF1: Pilot qHTS (AID 504865).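 Further: rhodamine fluorescence freed from ubiquitin-rhodamine substrate followed over time; top concentration of the series differs between compounds; on the % scale 0 is the no-effect control and ±100 the full control effect; nearly all actives have a fitted effect of over 35% in size.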 Conditions: purified USP1/UAF1, Ub-rhodamine cleavage fluorescence; series mostly up to 54.9 µM. Put shortly:
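USP1/UAF1 complex (1nM) preincubated with compound 15 min at room temperature, then Ub-Rho substrate (150nM final) added. Fluorescence read kinetically at 480/540 nm, 6 reads every 60 seconds. Buffer: 50mM HEPES pH 7.8, 0.5mM EDTA, 0.1 mg/ml BSA, 1mM TCEP, 0.01% Tween-20.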

The nature of assay [13]: Primary qHTS for small molecule stabilizers of the endoplasmic reticulum resident proteome: Secreted ER Calcium Modulated Protein (SERCaMP) assay (AID 1508630). Further: on the % scale 0 is the no-effect control and ±100 the full control effect. To be noted: SH-SY5Y GLuc-SERCaMP (Gaussia luciferase released on ER calcium loss) secretion, thapsigargin, luminescence; series mostly up to 38.4 µM. Put shortly:
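The SH-SY5Y reporter protocol was run at 3 concentrations up to 38.3 uM (primary) or 11 concentrations (follow-up): 16 h compound, 100 nM thapsigargin for 4 h, then extracellular luciferase luminescence.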

Assay [14] deals with Cytochrome P450 2C19 (Homo sapiens) (UniProt P33261). Briefly: qHTS Assay for Inhibitors and Substrates of Cytochrome P450 2C19 (AID 899). Further: potency means the concentration at half of the fitted maximal effect; nearly all actives have a fitted effect of over 60% in size. Conditions: recombinant CYP2C19, luciferin-H EGE luminescence; series mostly up to 57.1 µM. Put shortly: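 Reactions contain 5nM enzyme, 10uM Luciferin-H EGE (KM) and 50mM KPO4; compound preincubates 10 min at 37C, NADPH regeneration starts turnover for 60 min. Luminescence after detection reagent gives activity.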
Cytochrome P450 2C19 (Homo sapiens), sequence (P33261 whole entry, looked up): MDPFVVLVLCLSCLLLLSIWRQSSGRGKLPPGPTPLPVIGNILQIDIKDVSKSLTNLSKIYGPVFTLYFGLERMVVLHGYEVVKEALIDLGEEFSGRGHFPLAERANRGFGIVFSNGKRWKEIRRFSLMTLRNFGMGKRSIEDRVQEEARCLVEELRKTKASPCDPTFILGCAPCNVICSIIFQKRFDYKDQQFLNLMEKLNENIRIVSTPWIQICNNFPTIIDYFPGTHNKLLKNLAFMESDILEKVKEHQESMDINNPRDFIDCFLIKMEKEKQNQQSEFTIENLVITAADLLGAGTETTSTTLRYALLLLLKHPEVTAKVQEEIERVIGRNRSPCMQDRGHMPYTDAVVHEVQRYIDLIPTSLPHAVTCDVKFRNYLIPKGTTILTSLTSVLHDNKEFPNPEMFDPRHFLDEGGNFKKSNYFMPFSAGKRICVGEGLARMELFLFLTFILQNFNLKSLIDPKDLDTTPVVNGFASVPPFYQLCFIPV

Assay [15] has as its target 3',5'-cyclic-AMP phosphodiesterase 4B (Homo sapiens) (UniProt Q07343). Briefly: qHTS Assay for Inhibitors of PDE-IV (AID 607; active means well fitted activation curve with a large enough effect in the main read-out, with a control signal flat, not every such curve was filed as active; further: % of control where 0% means no effect). Conditions: HEK293 ACTOne CNG channel cells, membrane potential fluorescence; series mostly up to 22.9 µM. Put shortly: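 Cell-based read-out of cAMP via a modified cyclic nucleotide-gated channel and membrane potential dye (535/590 nm) in HEK293 cells expressing PDE4 endogenously. Compounds tested up to 22.9 uM final; 100 uM RO 20-1724 reference.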

The target of assay [16] is Cytochrome P450 3A4 (Homo sapiens) (UniProt P08684). Briefly: qHTS Assay for Inhibitors and Substrates of Cytochrome P450 3A4 (AID 884). Further: potency means the concentration at half of the fitted maximal effect; nearly all actives have a fitted effect of over 50% in size. To be noted: recombinant CYP3A4, Luciferin-PPXE luminescence; series mostly up to 57.1 µM. Put shortly: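 Luminescent readout of luciferin produced by CYP3A4 (20 nM) dealkylation of Luciferin-PPXE, 25 uM (its KM). NADPH-driven reaction ran 60 min at RT after 10 min compound preincubation; data scaled to 57 uM ketoconazole as 100% inhibition.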
Cytochrome P450 3A4 (Homo sapiens), sequence (P08684 whole entry, looked up): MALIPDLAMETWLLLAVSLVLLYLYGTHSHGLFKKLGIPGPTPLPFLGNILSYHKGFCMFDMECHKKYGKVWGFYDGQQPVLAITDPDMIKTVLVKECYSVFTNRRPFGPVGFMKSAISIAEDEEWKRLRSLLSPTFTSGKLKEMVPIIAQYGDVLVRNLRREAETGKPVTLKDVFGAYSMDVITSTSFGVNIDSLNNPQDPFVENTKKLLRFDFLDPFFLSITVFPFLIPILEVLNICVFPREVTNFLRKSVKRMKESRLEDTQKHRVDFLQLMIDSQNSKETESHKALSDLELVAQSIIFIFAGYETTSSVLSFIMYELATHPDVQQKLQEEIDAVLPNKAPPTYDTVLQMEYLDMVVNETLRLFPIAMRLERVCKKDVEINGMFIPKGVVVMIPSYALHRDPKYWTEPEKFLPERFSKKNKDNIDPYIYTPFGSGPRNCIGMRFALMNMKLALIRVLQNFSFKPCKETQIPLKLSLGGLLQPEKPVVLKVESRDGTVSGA

Cytochrome P450 1A2 (Homo sapiens), sequence (P05177 whole entry, looked up): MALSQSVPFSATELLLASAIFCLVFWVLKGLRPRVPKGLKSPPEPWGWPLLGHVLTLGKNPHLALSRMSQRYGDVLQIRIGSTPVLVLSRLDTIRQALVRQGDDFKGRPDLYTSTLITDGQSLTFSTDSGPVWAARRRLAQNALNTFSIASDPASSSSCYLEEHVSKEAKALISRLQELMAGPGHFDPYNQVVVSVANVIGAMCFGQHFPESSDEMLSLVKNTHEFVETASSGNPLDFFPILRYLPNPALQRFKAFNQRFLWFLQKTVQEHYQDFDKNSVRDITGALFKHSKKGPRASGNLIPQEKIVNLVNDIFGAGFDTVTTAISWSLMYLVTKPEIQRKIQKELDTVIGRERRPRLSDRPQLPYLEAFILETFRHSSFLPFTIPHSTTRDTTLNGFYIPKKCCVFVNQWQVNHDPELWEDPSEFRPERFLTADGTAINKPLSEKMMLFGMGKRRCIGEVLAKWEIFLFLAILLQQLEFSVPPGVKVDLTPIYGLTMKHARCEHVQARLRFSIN
Ubiquitin carboxyl-terminal hydrolase 1 (Homo sapiens), sequence (O94782 whole entry, looked up): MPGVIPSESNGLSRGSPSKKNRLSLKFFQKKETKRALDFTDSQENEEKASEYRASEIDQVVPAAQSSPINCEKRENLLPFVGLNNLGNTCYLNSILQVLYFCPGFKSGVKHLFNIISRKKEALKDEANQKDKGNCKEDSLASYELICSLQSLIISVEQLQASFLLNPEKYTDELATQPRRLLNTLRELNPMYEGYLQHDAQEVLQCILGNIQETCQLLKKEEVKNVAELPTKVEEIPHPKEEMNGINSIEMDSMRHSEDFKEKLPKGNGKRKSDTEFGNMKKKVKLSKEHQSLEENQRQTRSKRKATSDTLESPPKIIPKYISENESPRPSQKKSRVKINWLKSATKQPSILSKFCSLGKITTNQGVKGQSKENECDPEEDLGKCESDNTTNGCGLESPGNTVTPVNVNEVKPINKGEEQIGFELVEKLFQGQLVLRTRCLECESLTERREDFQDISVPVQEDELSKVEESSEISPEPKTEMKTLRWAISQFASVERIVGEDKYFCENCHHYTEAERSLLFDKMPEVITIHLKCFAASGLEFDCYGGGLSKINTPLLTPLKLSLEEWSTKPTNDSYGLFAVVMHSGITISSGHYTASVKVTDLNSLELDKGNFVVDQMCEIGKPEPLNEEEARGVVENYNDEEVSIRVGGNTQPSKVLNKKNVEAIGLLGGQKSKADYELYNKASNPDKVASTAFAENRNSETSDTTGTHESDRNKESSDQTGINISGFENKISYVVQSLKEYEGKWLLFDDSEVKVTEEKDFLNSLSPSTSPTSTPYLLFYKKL
Lysosomal acid glucosylceramidase (Homo sapiens), sequence (P04062 whole entry, looked up): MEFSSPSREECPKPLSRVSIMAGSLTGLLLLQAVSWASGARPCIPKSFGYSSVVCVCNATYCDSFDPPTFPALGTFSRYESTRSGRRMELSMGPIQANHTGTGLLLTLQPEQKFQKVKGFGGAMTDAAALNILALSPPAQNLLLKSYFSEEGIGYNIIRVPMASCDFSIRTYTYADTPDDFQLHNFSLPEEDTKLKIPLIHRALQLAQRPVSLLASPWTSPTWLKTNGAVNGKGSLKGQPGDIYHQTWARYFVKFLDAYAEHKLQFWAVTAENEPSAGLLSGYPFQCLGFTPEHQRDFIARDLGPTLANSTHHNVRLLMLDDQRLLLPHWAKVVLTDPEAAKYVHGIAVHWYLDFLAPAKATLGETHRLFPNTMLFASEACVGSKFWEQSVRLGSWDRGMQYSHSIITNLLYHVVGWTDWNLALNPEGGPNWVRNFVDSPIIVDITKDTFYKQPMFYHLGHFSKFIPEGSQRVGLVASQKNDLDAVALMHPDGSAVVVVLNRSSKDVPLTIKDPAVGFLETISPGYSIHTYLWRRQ
Dual specificity protein kinase CLK4 (Homo sapiens), sequence (Q9HAZ1 whole entry, looked up): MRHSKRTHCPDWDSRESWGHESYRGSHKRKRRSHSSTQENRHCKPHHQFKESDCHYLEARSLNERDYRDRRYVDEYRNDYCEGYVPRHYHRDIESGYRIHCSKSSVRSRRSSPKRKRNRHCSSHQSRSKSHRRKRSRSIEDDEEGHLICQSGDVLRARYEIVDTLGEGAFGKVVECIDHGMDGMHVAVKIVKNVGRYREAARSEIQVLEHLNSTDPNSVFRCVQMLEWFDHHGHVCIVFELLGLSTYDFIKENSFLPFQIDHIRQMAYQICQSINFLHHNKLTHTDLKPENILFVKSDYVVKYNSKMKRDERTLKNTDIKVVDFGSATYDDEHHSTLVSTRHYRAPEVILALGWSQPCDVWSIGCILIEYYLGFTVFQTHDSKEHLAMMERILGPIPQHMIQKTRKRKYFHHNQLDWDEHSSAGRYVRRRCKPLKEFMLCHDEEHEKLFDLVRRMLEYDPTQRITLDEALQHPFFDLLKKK
3',5'-cyclic-AMP phosphodiesterase 4B (Homo sapiens), sequence (Q07343 whole entry, looked up): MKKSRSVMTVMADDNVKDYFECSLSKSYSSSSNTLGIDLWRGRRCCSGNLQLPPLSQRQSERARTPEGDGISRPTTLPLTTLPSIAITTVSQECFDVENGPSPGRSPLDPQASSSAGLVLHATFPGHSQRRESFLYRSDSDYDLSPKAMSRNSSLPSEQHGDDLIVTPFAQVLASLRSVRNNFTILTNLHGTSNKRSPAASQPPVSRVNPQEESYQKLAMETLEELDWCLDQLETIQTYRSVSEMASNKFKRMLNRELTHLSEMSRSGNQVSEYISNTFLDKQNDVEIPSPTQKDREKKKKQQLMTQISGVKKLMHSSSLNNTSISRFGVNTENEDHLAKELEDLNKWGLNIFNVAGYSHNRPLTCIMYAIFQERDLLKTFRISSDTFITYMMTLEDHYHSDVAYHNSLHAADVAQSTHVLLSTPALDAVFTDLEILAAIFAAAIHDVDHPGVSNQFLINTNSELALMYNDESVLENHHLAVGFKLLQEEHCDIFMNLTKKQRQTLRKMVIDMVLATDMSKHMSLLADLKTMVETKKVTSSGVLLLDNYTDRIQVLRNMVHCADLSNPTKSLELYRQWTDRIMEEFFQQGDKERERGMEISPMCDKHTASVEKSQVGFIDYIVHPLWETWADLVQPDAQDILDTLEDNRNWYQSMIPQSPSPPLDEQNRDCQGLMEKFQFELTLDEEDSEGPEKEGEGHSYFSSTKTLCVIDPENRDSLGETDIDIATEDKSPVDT

Take `COCCn1c(=O)c(-c2cccs2)nc2cnc(OC)nc21`: the Potency was > 11.4 µM in [1], 2.51 µM (active) in [3], > 9.22 µM in assay [6] and > 46 µM in [7]. Besides, the activity change, negative = inhibition in assay [2] is 6.04%; in assay [4], 15.6%. For the same molecule, the activity, negative = inhibition in assay [5] is 6.32%. Besides, the Potency result in [8], in assay [9], in [10], in assay [11] and in assay [12] was “inactive” in each case. Moreover, in [13], the outcome was inactive.
`CCNc1ncc2nc(-c3ccc(F)cc3)c(=O)n(-c3ccc(OC)cc3)c2n1`: the Potency in assay [1] is > 11.4 µM; in [3], 6.31 µM (active); in assay [6] it was > 9.22 µM; in [7], > 46 µM. Besides, the activity change, negative = inhibition in assay [2] was -1.24%. For the same molecule, the activity, negative = inhibition in assay [5] is 20.4%. Also, the Potency result in assay [8], in [9], in assay [10], in assay [11] and in assay [12] was “inactive” each time. For the same molecule, in assay [13], the outcome was inactive.
In the case of `CN(C)C(=O)c1ccc(-c2ccc3ncnc(NCc4ccccc4)c3c2)cc1`, the Potency in assay [1] is > 11.4 µM; in assay [3] it was 15.8 µM (active); in assay [6] it was > 46 µM; in [7], > 46 µM. The activity change, negative = inhibition in assay [4] is 13%. Further, the activity, negative = inhibition in [5] was 7.31%. The Potency entry in assay [8], in [10], in assay [11] and in assay [12] was “inactive” in each case. The result in [13] was inactive.
Turning to `COCCn1c(=O)c(-c2cccs2)nc2cncnc21`, the Potency in assay [1] is > 11.4 µM; in assay [3] it was 3.16 µM (active); in assay [6] it was > 9.22 µM; in [7], > 46 µM. Also, the activity change, negative = inhibition was -17.4% in [2] and 11.8% in [4]. For the same molecule, in assay [5], the activity, negative = inhibition is -2.25%. For the same molecule, the Potency result in [8], in [9], in assay [10], in assay [11] and in assay [12] was “inactive” in each case. For the same molecule, the outcome in assay [13] was inactive.
In the case of `N#Cc1cccc(-c2nccc(NCc3cccs3)n2)c1`, the Potency was > 11.4 µM in assay [1]; 0.251 µM (active) in [3]; > 46 µM in assay [6]; > 46 µM in assay [7]; 3.98 µM (active) in assay [14]; 7.08 µM (active) in [10]. Besides, the Potency in assay [11] was 8.91 µM (active). Moreover, the figures for the activity change, negative = inhibition in assay [2] and in [4] were -27.8% and 11.9%, respectively. Besides, the activity, negative = inhibition in assay [5] was -14.7%. For the same molecule, the Potency entry in [8], in [9] and in [12] was “inactive” throughout. In addition, the outcome in assay [13] was inactive.
Take `COCCn1c(=O)c(-c2ccccc2)nc2cnc(N3CCOCC3)nc21`: the Potency in assay [1] is > 11.4 µM; in assay [6], > 9.22 µM; in assay [7], > 46 µM. Further, the activity change, negative = inhibition in assay [2] was -10.7%; in [4], 18.3%. Besides, the activity, negative = inhibition in assay [5] is -4.75%. The Potency entry in [8], in [15], in assay [10], in assay [11] and in assay [12] was “inactive” in each case. In addition, the outcome in assay [13] was inactive.
For `COc1cccc(-c2ccc3ncnc(N(C)C)c3c2)c1`, the Potency was > 11.4 µM in [1]; 0.794 µM (active) in [3]; > 46 µM in assay [6]; > 46 µM in assay [7]; 7.94 µM (active) in assay [16]; 3.16 µM (active) in [14]. The figures for the Potency in assay [10] and in [11] were 4.47 µM (active) and 2.51 µM (active), respectively. In addition, the activity change, negative = inhibition in assay [4] is 27.5%. In addition, in assay [5], the activity, negative = inhibition is -13.9%. Moreover, the Potency entry in [8], in [15], in [9] and in assay [12] was “inactive” each time. Also, the outcome in assay [13] was inactive.
